Bioassay records deposited in PubChem BioAssay by several laboratories.
Shown are actives, neighbours in structure and some others; about 0.69% of the full set was active somewhere.
PfHsp90 yeast 2 = inhibits growth of yeast expressing Plasmodium falciparum Hsp90. S. cerevisiae expressing PfHsp90, BacTiter-Glo ATP, 48 h; yeast lacking PDR1 and PDR3 efflux regulators. inhibition, % at 9.4 µM. hit rate 0.32% among 310,000. AID 504621;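 active means every replicate shows inhibition above about 80%, whatever the replicate mean, limit read from the data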;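 further: 0% = DMSO neutral controls and 100% = 20 µM radicicol positive controls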
E coli growth-1 = E. coli growth inhibition. Escherichia coli growth, OD600, 23 h; active compounds read low. OD600 absorbance (test concentration not listed). hit rate 0.21% among 330,000. AID 1053175;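 active means OD600 absorbance below the run mean of sample wells minus 3.6 SD, in any replicate, cut at about 0.56 in these data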
E coli growth-2 = reduces bacterial viability in AddAB counter-screen | inhibition, % at 11.9 µM | E. coli V3065 growth, OD600 absorbance, 18 h | hit rate 0.27% among 330,000;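 active means inhibition above the campaign's mean inhibition across all tested compounds plus 3 SD, cut at about 9.9% in these data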;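 further: uninfected addAB+ strain grown without phage in ampicillin broth; 0% = DMSO wells and 100% = ciprofloxacin 0.95 µg/ml wells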
phage Ecoli inh = E. coli growth loss with phage present. growth absorbance. inhibition, % at 11.9 µM. hit rate 0.26% among 360,000. AID 651602; in the data active means inhibition above about 11%
AddAB inh = less growth of phage-infected E. coli with AddAB. hit rate 0.29% among 330,000. inhibition, % at 11.9 µM. E. coli expressing H. pylori AddAB, absorbance growth; in the data active means inhibition above about 12%;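 further: 0% = vehicle wells of infected cells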
Tat export inh = E. coli Tat transport inhibition. E. coli MC4100 TorA-mCherry Tat export, fluorescence. inhibition, % at 10 µM. hit rate 0.036% among 340,000;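 active means mean replicate inhibition at least 50% and at least half of replicates individually reaching 50%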;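 further: exported cargo escapes ClpAP degradation while cytoplasmic cargo is degraded and loses fluorescence; 0% = median of neutral control wells and 100% = median of NaSCN control wells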
AddAB confirm = confirmation screen: growth loss of phage-infected E. coli expressing H. pylori AddAB; AID 488942; E. coli V3065 expressing H. pylori AddAB, T4 phage, OD; T4 phage with gene 2 nonsense mutations; hit rate 64% among 880; inhibition, % at 11.9 µM; shares compounds with AddAB inh;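 active means mean inhibition above a set limit taken from the earlier primary screen, cut at about 13% in these data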;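 further: higher means less bacterial growth since AddAB block lets phage replicate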
RecBCD counter = reduces growth of phage-infected RecBCD+ E. coli, AddAB inhibitor counter-screen | shares compounds with AddAB inh | E. coli V66 + mutant T4 phage, OD growth | inhibition, % at 11.9 µM | hit rate 73% among 880 | AID 488955;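 active means mean inhibition above the mean of solvent-only control wells plus 3 SD, cut at about 4% in these data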;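 further: optical density read after an 18 h incubation at 37 °C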
Bact viability = reduces bacterial viability, AddAB inhibitor counter-screen; shares compounds with AddAB inh; absorbance (AddAB counterscreen); inhibition, % at 11.9 µM; hit rate 35% among 880; in the data active means inhibition above about 25%
* hit, by the source's call; x = not tested or not shown.

SMILES | PfHsp90 yeast 2 | E coli growth-1 | E coli growth-2 | phage Ecoli inh | AddAB inh | Tat export inh | AddAB confirm | RecBCD counter | Bact viability
Cc1cc(=O)n(-c2ccc(O)cc2)[nH]1 | 9 | 0.54 | 93* | 11 | 98* | -3 | 78* | 7.7* | 46*
CC1=NN(C(N)=S)C(=O)C1N=Nc1c(Br)cc(Br)cc1Br (configuration not stated) | -85 | x | 14* | 10 | 14* | 4 | 26* | 13* | 26*
Oc1ccc(/C=N/N=C/c2ccc(O)c(O)c2)cc1O | 21 | x | -3 | 0 | 34* | 4 | -1 | 0 | -2
CCCCCCCCC[n+]1cccc2c3ccccc3ccc21 | 12 | 0.49* | 16* | x | 15* | -12 | 9 | 6.6* | 7
Cc1cc2c(c(=O)o1)C(c1ccc([N+](=O)[O-])o1)C(C#N)=C(N)O2 (configuration not stated) | -19 | 0.63 | 15* | 7 | 19* | 3 | 100* | 8.3* | 19
O=C(NN=Cc1cccc(Br)c1)c1ccccc1-n1cccc1 | x | 0.75 | x | x | x | x | x | x | x
O=C(Nc1ccc(F)c(Cl)c1)Nc1ccc(Cl)cn1 | 1 | 0.72 | -1 | 4 | -1 | 0 | x | x | x
Cc1ccc(NC(=O)Nc2ccccc2)cc1[N+](=O)[O-] | 34 | 0.54 | 5 | 9 | 6 | 2 | x | x | x
Cc1ccc2nc(-c3ccc(O)cc3)c(Nc3ccc4c(c3)OCCO4)n2c1 | 4 | 0.71 | 14* | 2 | 17* | -1 | -2 | -1 | -4
COc1cc(C=NN=C(N)N)ccc1OCc1ccccc1Cl | x | 0.56 | x | x | x | x | x | x | x
CCOc1ccc(Nc2cc(C)c3ccccc3n2)cc1 | -15 | 0.61 | 3 | 1 | 1 | 13 | x | x | x
O=C(Cn1cnc2ccccc2c1=O)Nc1ccc2c(c1)OCO2 | 11 | 0.68 | 2 | 5 | 1 | 2 | x | x | x
COc1ccc(N2C(=O)C3CCCN3C2c2cccc(OC)c2OC)cc1 (configuration not stated) | -14 | 0.69 | 4 | 1 | 14* | -13 | 1 | 1 | -2
OC1c2ccccc2C(Cc2cncs2)C1Br (configuration not stated) | x | 0.71 | x | x | x | x | x | x | x
CC(=O)Nc1ccc(C)cc1 | -8 | 0.69 | 1 | 1 | 1 | 7 | x | x | x
CC(=NNC(=O)c1cccc(F)c1)c1ccc(Br)s1 | x | 0.62 | x | x | x | x | x | x | x
O=C(NN=Cc1ccncc1)C12CC3CC(CC(C3)C1)C2 | x | 0.7 | x | x | x | x | x | x | x
CCn1cc(C(=O)NCc2ccccn2)c(=O)c2cc(F)c(N3CCN(C)CC3)cc21 | 6 | x | 93* | 6 | 98* | 5 | 99* | 16* | 98*
Cc1ccc2ccc(C(Nc3ccccc3)c3ccc(C(C)C)cc3)c(O)c2n1 (configuration not stated) | x | x | x | 9 | x | x | x | x | x
O=C(/C=C(\c1ccccc1)n1cncn1)c1ccccc1 | 9 | 0.7 | -1 | 5 | 4 | 3 | x | x | x
CCOc1ccc(CN(C)Cc2cc(=O)oc3cc(C)c(Cl)cc23)cc1 | 0 | 0.69 | 15* | 2 | 20* | 3 | -1 | -1 | -3
COc1ccc(-c2nnc(NC(=O)c3ccc(F)cc3)o2)cc1 | -113 | 0.55 | 5 | 4 | 15* | 7 | 17* | 12* | 5
O=[N+]([O-])c1ccc(/C=N\NS(=O)(=O)c2ccc(F)cc2)o1 | -2 | x | 20* | 11 | 93* | -9 | 99* | 8.0* | 54*
CN(C)N=Nc1nc[nH]c1C(N)=O | -4 | 0.59 | 12* | 7 | 18* | -5 | 74* | 4.0* | 40*
CC(=O)OCC1OC(CC=NOC2OC(COC(C)=O)C(OC(C)=O)C(OC(C)=O)C2OC(C)=O)C=CC1OC(C)=O (configuration not stated) | x | 0.69 | x | x | x | x | x | x | x
